What follows are sequences tested against CTCFL (assay: pooled miR-30 sensor sort-seq; sequence = guide strand). Details: shRNA.
TTATTTTCTAGTCTAATCTAGT was tested, and the sensor-assay potency score (higher = more potent) was -0.371. TTTAGAAGTTGCTTCTGTCGGA showed a sensor-assay potency score (higher = more potent) of 0.605. TTTATGTTTCTTCTCACTCTGC gave a sensor-assay potency score (higher = more potent) of -0.0954. TTGAATTATGTAAAACATCTTT was tested, and the sensor-assay potency score (higher = more potent) was -0.709.

Each sequence was assayed against CTDSP1 in the same assay as above. Details: shRNA.
TTCACTGGCTTGAAGGAGCTGT was tested, and the sensor-assay potency score (higher = more potent) was 0.427. For TTGTCCAGGATGAGCACCCGCC, the sensor-assay potency score (higher = more potent) was -0.921. TATTGGACTGGGGTCTTAGGGA was tested, and the sensor-assay potency score (higher = more potent) was -0.481. TTGTTCACTGGCTTGAAGGAGC showed a sensor-assay potency score (higher = more potent) of -0.757. Work on TTTGAAGGCACTGACACGGGGC yielded a sensor-assay potency score (higher = more potent) of 0.517. In the case of TCCAGGTCGATGACCACGCAGA, the sensor-assay potency score (higher = more potent) is reported as -1.79. For TGAGCACTGAGTACACGTCGTC, the sensor-assay potency score (higher = more potent) was -0.158. Work on TTGGACTGGGGTCTTAGGGATG yielded a sensor-assay potency score (higher = more potent) of -1.55. For TACACGTCGTCCACACGGCTGA, the sensor-assay potency score (higher = more potent) was -0.19. In the case of TCGATGACCACGCAGATCTTGT, the sensor-assay potency score (higher = more potent) is reported as -1.32. Work on TACAGCATTGTCTGGATGGAAG yielded a sensor-assay potency score (higher = more potent) of -1.6. For TAGACCTGGTGGACCACCCCAT, the sensor-assay potency score (higher = more potent) was -0.5.

Reference: the OligoGym collection
